According to PubChem BioAssay (Tox21):
Results filed as inconclusive are left out. Entries that show only a call come without a potency. Activity calls are given as the source filed them. Calls follow the shape of the full dose curve.

Biological target: Beta-2 adrenergic receptor (Homo sapiens) (UniProt P07550)
Experiment: Adrenergic beta2 receptor (ADRB2) small molecule agonists, cell-based qHTS assay (AID 1963593);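 also: CHO cells stably overexpressing human ADRB2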
Method in brief: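 CHO cells stably over-expressing ADRB2 were plated overnight at 37C, then dosed with compounds plus a stimulation mix containing 100uM IBMX and 25uM Ro-20-1724 for 0.5hr at room temperature. cAMP was measured by HTRF competition, 1hr.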

Beta-2 adrenergic receptor (Homo sapiens), sequence (P07550 whole entry, looked up): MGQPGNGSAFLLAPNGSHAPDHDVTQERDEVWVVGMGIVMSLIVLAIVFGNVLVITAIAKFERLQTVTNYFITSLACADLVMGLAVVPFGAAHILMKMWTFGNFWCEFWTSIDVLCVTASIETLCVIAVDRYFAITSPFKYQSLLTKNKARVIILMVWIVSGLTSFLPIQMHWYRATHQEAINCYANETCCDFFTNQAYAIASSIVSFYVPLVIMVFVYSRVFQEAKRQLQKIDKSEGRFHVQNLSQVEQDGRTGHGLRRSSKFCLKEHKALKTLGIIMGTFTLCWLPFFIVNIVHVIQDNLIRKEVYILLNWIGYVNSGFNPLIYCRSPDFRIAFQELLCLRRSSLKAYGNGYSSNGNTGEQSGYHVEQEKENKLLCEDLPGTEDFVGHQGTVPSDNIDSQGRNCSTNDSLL

Row | Structure (SMILES) | Potency
1 | O=[N+]([O-])c1ccc(CO)cc1 | inactive
2 | CC1=CP(=O)(c2ccccc2)CC1 (stereo unspecified) | inactive
3 | CCCC(C)C(=O)OCC (stereo unspecified) | inactive
4 | OC1CCC(C2CCCCC2)CC1 (stereo unspecified) | inactive
5 | CC(C)COC(=O)c1ccccc1 | inactive
6 | CCCCC1CCCCC(=O)O1 (stereo unspecified) | inactive
